# In PubChem BioAssay (NCI):
# Compounds without any hit were thinned out: in the full panel of roughly 83,000, 20% have a hit.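 Assay: single dose, 48 h. Readout: percent growth (0 = no net growth; negative = cell death). Active: <10.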 A number with no mark means an inactive call. Activity calls are given as the source filed them.
# System: T-47D breast
# Assay: NCI-60 one-dose screen, 48 h (100 = growth as untreated, 0 = no growth, -100 = all killed)
# Settings: 10 µM
row,Compound,growth
1,CCCCOC(OCCCC)c1ccccc1,100%
2,O=C(O)c1cccc([N+](=O)[O-])c1O,101%
3,O=C1c2ccccc2C(=O)N1OCc1ccccc1,92.1%
4,C[C@@H](c1ccccc1)[C@@H](C(=O)O)c1ccccc1,101%
5,CC1=CC(C)(C)NC(=S)N1c1ccc(S(=O)(=O)O)c2cccc(S(=O)(=O)O)c12,106%
6,CC(=O)OC(OC(C)=O)C1CCCO1 (centres undefined),101%
7,c1ccc2c(N3CCCCC3)ncnc2c1,130%
8,S=c1nn[nH]c2ccccc12,109%
9,O=[N+]([O-])c1ccc(Sc2ccncn2)c([N+](=O)[O-])c1,48.3%
10,O=c1[nH]c(O)c(/C=C2/C=Nc3ccccc32)[nH]1,85.5%
11,CC1OC(Oc2c(-c3ccc(O)c(O)c3)oc3cc(O)cc(O)c3c2=O)C(O)C(O)C1O (centres undefined),105%
12,Cc1ccc(O)c(C(=O)c2ccccc2)c1,109%
13,OCC1OC(OC2C(O)C(CO)OC2(CO)OC2OC(CO)C(O)C(O)C2O)C(O)C(O)C1O (centres undefined),110%
14,C[N+](C)(C)C(=O)c1ccccc1,90.4%
15,O=[N+]([O-])c1ccc(Cl)c(S(=O)(=O)O)c1,103%
16,Cc1cc2ccccc2c(O)c1C#N,88.8%
17,COc1ncnc2c1cnn2C,97.1%
18,NC(C(=O)O)c1ccc([N+](=O)[O-])cc1 (centres undefined),99.3%
19,CC(O)COc1ccc(-c2ccccc2)cc1 (centres undefined),94%
20,C1CNC(C2=NCCN2)=N1,101%

row,Compound,growth
1,CN(C)C(C)(C)CC(C)(C)C,104%
2,O=[N+]([O-])c1ccc(S(=O)(=O)NN=C2CCCCC2)cc1,107%
3,C[C@]12CC[C@@H]3c4ccc(OCC(=O)O)cc4CC[C@H]3[C@@H]1CCC2=O,114%
4,Nc1ncnc2[nH]ncc12,6% (active)
5,CCCNc1ccc(C2=NCCCN2)cc1,97.3%
6,O=C(N/N=C/c1ccccc1O)Nc1nn[nH]n1,105%
7,Cc1ccc(CCCC(=O)O)c(C)c1,95.2%
8,CC(=O)c1cc2c(cc1F)C(C)(C)CCC2(C)C,109%
9,CN(c1ccccc1)c1ncnc2c1ncn2C,100%
10,CCCCC1(CC)COC(CCC)OC1 (centres undefined),104%
11,COc1cc2c3cc1Oc1c(OC)c(OC)cc4c1C(Cc1ccc(O)c(c1)Oc1ccc(cc1)CC3N(C)CC2)N(C)CC4 (centres undefined),-64.6% (active)
12,CCC(C#N)(CC)c1ccccc1,95.3%
13,FC(F)(F)c1ccc2c(c1)N(CCCN1CCN(C3CC3)CC1)c1ccccc1S2,87.8%
14,CC1NC(=O)NC1CCCCCC(=O)O (centres undefined),101%
15,COS(=O)(=O)c1ccc(Br)cc1,93.9%
16,O=[N+]([O-])c1cccc(N=Nc2ccc(O)cc2O)c1,54%
17,Cc1cc(OCCO)cc(C)c1Cl,111%
18,Cc1cc(O)ccc1O,101%
19,CCOc1ccc(Br)cc1/C=N\N=C\c1cc(Br)ccc1OCC,93%
